# The panel holds about 83,000 compounds, 20% with a hit somewhere; the sample as a whole holds those more often.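 How to read the values: 0–100, growth inhibition (40 = 60% inhibited); 0, no net growth; -100 to 0, cell death (-40 = 40% of starting cells died; -100 = all dead).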 Unmarked numbers belong to inactive results. The source made the active and inactive calls. How the source made its calls: active means growth percent below 10; inactive means the rest.
# Key:
# Assay in all cases: NCI-60 one-dose screen, 48 h (100 = growth as untreated, 0 = no growth, -100 = all killed)
# Conditions in all cases: 10 µM
# NCI-H23 lung = test system: NCI-H23 lung
# NCI-H226 lung = test system: NCI-H226 lung
# NCI-H322M lung = test system: NCI-H322M lung
# HOP-62 NSCLC = test system: HOP-62 NSCLC
# NCI-H460 lung = test system: NCI-H460 lung
# HOP-92 NSCLC = test system: HOP-92 NSCLC
# NCI-H522 lung = test system: NCI-H522 lung
# A549/ATCC NSCLC = test system: A549/ATCC NSCLC
# 786-0 renal = test system: 786-0 renal
# COLO 205 colon = test system: COLO 205 colon
# DU-145 prostate = test system: DU-145 prostate
# K-562 leukemia = test system: K-562 leukemia
# MALME-3M melanoma = test system: MALME-3M melanoma
# MDA-MB-231 breast = test system: MDA-MB-231 breast
# SF-268 CNS = test system: SF-268 CNS
# SF-295 CNS = test system: SF-295 CNS
# SF-539 CNS = test system: SF-539 CNS
# UACC-257 melanoma = test system: UACC-257 melanoma
# M14 melanoma = test system: M14 melanoma
Compound,growth (NCI-H23 lung),growth (NCI-H226 lung),growth (NCI-H322M lung),growth (HOP-62 NSCLC),growth (NCI-H460 lung),growth (HOP-92 NSCLC),growth (NCI-H522 lung),growth (A549/ATCC NSCLC) [%],growth (786-0 renal),growth (COLO 205 colon),growth (DU-145 prostate) [%],growth (K-562 leukemia),growth (MALME-3M melanoma),growth (MDA-MB-231 breast),growth (SF-268 CNS),growth (SF-295 CNS),growth (SF-539 CNS),growth (UACC-257 melanoma),growth (M14 melanoma)
CC(C)c1ccc(C(=O)Nc2sc3c(c2C(N)=O)CCC(=O)C3=O)cc1,81.3%,86.6%,104%,102%,97.5%,127%,84%,99.4,113%,104%,103,77.4%,103%,93.3%,103%,104%,93.9%,93.8%,96.3%
CC(=O)Oc1ccccc1C(=O)Oc1ccc(C(=O)/C=C/c2ccncc2)cc1,36.9%,62.8%,66.5%,83.4%,35.6%,94.1%,59.1%,81,53.2%,40.4%,46.2,11.6%,86.2%,40.8%,75%,59.1%,-35.6% (active),94.9%,47.6%
Cc1ccc(/C=C/C(=O)c2ccc(NC(=O)CSc3nnc(-c4c[nH]c5ccccc45)n3-c3ccccc3)cc2)c(C)c1,-1.3% (active),33.1%,75.8%,99.4%,-35.8% (active),76.8%,25%,54.3,65.8%,70.5%,41.1,35.4%,-71.7% (active),21.9%,72.3%,66.1%,-95.3% (active),90.2%,53.5%
COc1ccc(Nc2nc(N)n(Cc3cccc(Br)c3)n2)cc1,0.552% (active),10%,27.7%,35.1%,-17.6% (active),-36.9% (active),-20.9% (active),19.6,-9.25% (active),-46.6% (active),22.6,7.86% (active),-25% (active),-5.79% (active),16%,4.42% (active),-3.08% (active),6.73% (active),0.65% (active)
O=c1[nH]c2ccccc2cc1CSc1ccc(Nc2nccc(-c3ccc4c(c3)OCO4)n2)cc1,86.1%,74%,97.7%,84%,83.1%,78.6%,96.9%,76.7,84.7%,71.6%,77.5,87.6%,55.2%,78.6%,71.6%,101%,9.95% (active),105%,82.4%
CN(C(=O)c1ccc(C(C)(C)C)cc1)c1sc2c(c1C#N)CCC(=O)C2,-29.1% (active),62.6%,88.4%,34.6%,35.6%,21.9%,-45.8% (active),91.5,50.3%,80.7%,80.7,11.7%,-6.14% (active),-74.4% (active),18.5%,-0.987% (active),-86.1% (active),97%,19.3%
Brc1ccc(N/N=C/c2c[nH]c3ccccc23)nc1,41.1%,35.5%,47.6%,32%,9% (active),-28.4% (active),24.9%,37.7,0.458% (active),48.8%,37.7,11.7%,64.1%,-26% (active),21.4%,25.3%,21%,70.8%,14.3%
CCOc1ccc(Nc2nc3ccccc3nc2Nc2ccc(OCC)cc2)cc1,55.2%,85.6%,71.3%,64.9%,17.2%,27.6%,55.9%,41.3,32.1%,95.9%,45.1,30.2%,83.7%,67.7%,40%,43.3%,80.8%,75%,37.6%
O=c1c2ccccc2nc(COc2ccccc2)n1/N=C/c1ccc(F)cc1,85.6%,78.9%,96.6%,105%,85.4%,100%,81.8%,86.2,89.4%,114%,91.4,69.8%,115%,88%,99.7%,89.4%,89.6%,99.8%,98.8%
CC(=O)C1=C(C)NC(SCC(=O)Nc2ccc(S(=O)(=O)Nc3cc(C)on3)cc2)=NC1c1ccccc1 (centres undefined),102%,117%,102%,105%,98.3%,132%,100%,99.1,102%,122%,109,104%,100%,110%,107%,106%,101%,103%,108%
O=C(Nc1ccc(Cl)c(C(F)(F)F)c1)c1cncc(C#Cc2cnc3ccc(N4CCOCC4)nn23)c1,-18.7% (active),-32.8% (active),6.5% (active),11.1%,29.3%,-48.6% (active),-11.3% (active),16.1,-28.5% (active),11.9%,20.6,13.3%,-39.8% (active),-44.6% (active),7.89% (active),5.28% (active),-42% (active),6.55% (active),11.3%
Cc1noc2c(Cc3ccccc3)nn(CC(=O)N/N=C/c3ccc(Br)cc3)c(=O)c12,69.9%,32.5%,102%,43.3%,13.1%,35.1%,74.4%,18.1,-24.9% (active),39.7%,61.1,87.2%,64.9%,20.6%,75.5%,50.6%,74.4%,101%,101%
O=C(Cc1ccc2c(c1)CN(C1CCC(=O)NC1=O)C2=O)NCCc1ccccc1 (centres undefined),72.8%,11.4%,22.5%,0.419% (active),110%,-14.1% (active),35.4%,20.3,6.47% (active),0.214% (active),66.8,20.2%,-59.7% (active),-32.2% (active),31.3%,17%,29.1%,92.2%,7.92% (active)
COc1cc(NC(=O)CSc2nnc(-c3ccc4nc(-c5ccc(Cl)cc5)[nH]c4c3)o2)cc(OC)c1OC,40.3%,38.7%,90.8%,89.7%,67.2%,128%,45.1%,90.4,78.3%,82.4%,73.8,31.3%,66.5%,75.2%,76.1%,48%,43.7%,94.4%,69.5%
Cc1ccc(C(=O)N/C(=C2/OCCN2C)[P+](c2ccccc2)(c2ccccc2)c2ccccc2)cc1,85.1%,92.9%,100%,96.9%,83.8%,60.3%,57.8%,97.8,103%,57.9%,84.9,50.4%,63.6%,65.6%,92.7%,87.3%,91.4%,49.6%,82.9%
COc1ccc(CN2[C@@H](C(=O)NCc3ccc(C(=O)NO)cc3)Cc3c([nH]c4ccccc34)[C@@H]2C2CC2)cc1,21.3%,50.8%,42%,24%,13.7%,-3.87% (active),-17% (active),40.3,28.4%,-40.3% (active),15.8,6.95% (active),12.8%,5.56% (active),20.9%,3.12% (active),15.3%,36.3%,16.1%

# — PubChem BioAssay (NCI)
